MEX-5 binding – C. elegans MEX-5 TCR-2 RNA binding activity. AID 1832. MEX-5/FITC-TCR2 RNA binding, fluorescence polarization; stronger effect = lower value. activity score (negative = inhibition of binding), % at 10 µM. Q9XUB2. 300,000 tested, 0.38% active;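 active = inhibition past about -25% in most replicates, and total fluorescence under double the plate's negative control median, limit read from the data; inconclusive = replicates evenly split on the limit, or fluorescence at least double controls; inactive = too little inhibition in most replicates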;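 also: 0% = DMSO and -100% = 5 µM competing unlabeled TCR2 RNA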
GLD-1 RNA inh – GLD-1-TGE RNA interaction inhibition (C. elegans) | purified GLD-1 + fluorescein TGE RNA, fluorescence polarization | inhibition, % at 5.96 µM | 320,000 tested, 0.44% active | AID 2280;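 active = percent inhibition above a per-plate cutoff, the plate mean of test compounds plus 3 SD, cut at about 30% in these data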;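 also: 0% = DMSO wells with GLD-1 and probe and 100% = wells lacking GLD-1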
EBV gp42 block – EBV gp42 inhibition; Q1HVG2; Fluorescence polarization binding assay, mP read-out; inhibition, % (tested at 21.74 µM); 220,000 tested, 0.42% active; AID 1085; in the data active = inhibition above about 50%
Bcl-xL primary – inhibitors of human Bcl-xL; GST-Bcl-xL / FITC-Bim BH3 peptide fluorescence polarization; inhibition, % at 10.9 µM; 320,000 tested, 0.7% active;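 active = inhibition above the mean of all tested compounds plus 3 SD, cutoff set per campaign, cut at about 30% in these data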;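 also: 0% = DMSO wells and 100% = unlabeled Bim-BH3 peptide competitor; inhibitors lower millipolarization by displacing the labeled peptide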
E coli Lon inh – inhibits E. coli Lon protease; inhibition, % at 7.94 µM; purified E. coli Lon protease, fluorescence polarization; 360,000 tested, 0.42% active; in the data active = inhibition above about 13%, passing the limit was not always enough;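 also: 0% = enzyme with probe and DMSO and 100% = no enzyme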
* marks the source's active call; other numbers are inactive results; ? = inconclusive; . = no result given; + = active, no number. Only some compounds are listed: those with a hit (about 1.3% of all), similar ones and a draw of the others.

SMILES | MEX-5 binding | GLD-1 RNA inh | EBV gp42 block | Bcl-xL primary | E coli Lon inh
Cc1ccc(C)c(CC(=O)N2CCCC(c3cc(C(=O)Nc4ccccc4Cl)no3)C2)c1 (configuration not stated) | . | . | . | . | 4
COc1ccc(N2C(=O)[C@@H]3[C@H](C2=O)[C@H]2c4ccccc4C=CN2[C@@H]3C(C)=O)cc1 | . | 22 | 54* | 34* | 0
CC(=O)OCCn1c(C)[n+](CCOC(C)=O)c2cc(Cl)c(Cl)cc21 | 2 | 1 | -37 | -16 | -2
CCN1/C(=C/C=C/C=C/c2sc3ccccc3[n+]2CC)Sc2ccccc21 | 6 | -32 | 31 | 128* | .
Cc1noc(C)c1S(=O)(=O)Nc1ccc2c(c1)CC(=O)N([C@H](C)CO)C[C@H](C)[C@@H](CN(C)CC1CC1)O2 | . | 3 | . | . | 7
O=C(CNS(=O)(=O)c1ccccc1)OCc1cccc([N+](=O)[O-])c1 | 2 | 5 | -7 | 38* | -3
CCOC(=O)CN(C(=O)CNC(=O)c1ccco1)C(C(=O)NC1CCCC1)c1ccccc1OCC (configuration not stated) | 1 | 14 | -17 | 2 | -5
Cc1cccn2c(=O)c3cc(C(=O)NC4CCCC4)c(=N)n(CCc4ccccc4)c3nc12 | -39* | -7 | . | 4 | 8
COc1ccc(NC(=O)c2cc(C3CCCCN3S(=O)(=O)Cc3ccccc3)on2)cn1 (configuration not stated) | . | . | . | . | 7
Cc1sc(/C=C2\C(=O)ON=C2c2ccccc2)cc1Br | -31* | -10 | 7 | -6 | .
COc1ccccc1-c1ccc2c(c1)C(C)(Cc1ccc(Cl)cc1)C(=O)N2 (configuration not stated) | . | . | . | . | 0
Cc1cc(C)cc(-n2c(N)c(C(=O)Nc3c(C)n(C)n(-c4ccccc4)c3=O)c3nc4ccccc4nc32)c1 | 1 | 7 | 12 | 32* | 1
COCCCNC(=O)CCC(=O)NNc1nc2ccccc2c2nc(C)nn12 | -50* | 9 | 7 | 8 | -1
CCc1[nH]c(=O)[nH]c1C(C)S(=O)(=O)c1ccc(C)cc1 (configuration not stated) | 0 | 4 | 6 | 9 | -7
COc1ccc(OC)c2c1C(=O)C(Cl)=C(Cl)C2=O | -2 | 18 | -39 | 39* | 7
CCC(c1nnnn1C1CCCC1)N1CCN(Cc2ccccc2)CC1 (configuration not stated) | 0 | -11 | -5 | 2 | -2
O=C(CN1C(=O)CSc2ccc(S(=O)(=O)N3CCOCC3)cc21)NCc1ccc(F)cc1 | 0 | 8 | . | -1 | -4
CCOC(=O)C1=NNC(C(=O)c2ccc(C)cc2)C1c1ccc(OC)cc1 (configuration not stated) | 0 | -1 | -14 | 0 | -1
CCCCn1c(N)c(N(CCOC)C(=O)CC(NC(=O)c2ccccc2Cl)c2ccccc2)c(=O)[nH]c1=O (configuration not stated) | . | . | . | . | 4
O=C1/C(=C/c2ccccc2)Nc2ccccc21 | 4 | -52 | -22 | 64* | 0
CC(C)C[C@H]1COc2cc(N3CC[C@H](O)C3)ccc2S(=O)(=O)N1 | . | . | . | . | -8
CN1CCN(CC(=O)Nc2c(C#N)cnn2-c2ccccc2)CC1 | 3 | 2 | -11 | 1 | -7
c1cc(-c2ccc3nncn3c2)ccc1CN1CCOCC1 | . | . | . | . | 7
COc1ccc(N2C(=O)CC(Sc3nc4c(cc3C#N)CCC4)C2=O)cc1 (configuration not stated) | -2 | -2 | -1 | 0 | 5
CCOC(=O)c1c(NC(=O)C2COc3ccccc3O2)sc2c1CCN(Cc1ccccc1)C2 (configuration not stated) | -5 | -16 | -8 | -1 | -4
SMILES | MEX-5 binding | GLD-1 RNA inh | EBV gp42 block | Bcl-xL primary | E coli Lon inh
COCC1CCN(C(=O)CC2C(=O)NCCN2Cc2cccc(Oc3ccccc3)c2)CC1 (configuration not stated) | -26* | 3 | . | 12 | 3
Oc1ccc(O)c(-c2cnns2)c1 | -63* | 14 | -23 | 19 | 19
CCCCCOc1ccc(/C=c2\sc3nc(=O)c(-c4ccccc4)nn3c2=O)cc1OC | -31* | 1 | -5 | -4 | -19
O=C(O)c1ccc2c(c1)S(=O)(=O)c1cc(N3CCN(c4ncccn4)CC3)ccc1C2=O | . | . | . | . | -12
N=c1c(C(=O)NCC2CCCO2)cc2c(=O)n3ccccc3nc2n1Cc1ccccc1Cl (configuration not stated) | -46* | -5 | . | 0 | 10
Cc1ccc(S(=O)(=O)N(C)Cc2ccc(C(=O)N/N=C3\CC(=O)CC(C)(C)C3)cc2)cc1 | 5 | 13 | -10 | 1 | -1
Cc1nnc(N2C(=O)C(O)=C(C(=O)c3ccco3)C2c2ccc(C(C)C)cc2)s1 (configuration not stated) | -27* | 40* | 72* | 40* | -5
CC(=O)/C(N=Nc1nc2c([nH]1)c(=O)n(C)c(=O)n2C)=C(\C)O | -36* | 11 | 15 | 9 | 8
CCCn1c(=N)c(C(=O)NCC2CCCO2)cc2c(=O)n3cccc(C)c3nc21 (configuration not stated) | -27* | -2 | -5 | 11 | -4
COc1cc2c3nnc(-c4ccc(F)cc4)c-3cn(Cc3ccccc3)c2cc1OC | ? | -2 | -44 | 82* | -5
Nc1ccc(-c2nc3ccc([N+](=O)[O-])cc3[nH]2)cc1 | 1 | 4 | -4 | 3 | -8
Cc1ccc(-n2nc3c(N4CCC(C(=O)NCc5cccc(F)c5)CC4)nnc(C)c3c2C)cc1 | 6 | -12 | . | -1 | -6
COC(=O)CCC(=O)OC1(C)C(=O)C=C2C=C(C3CC3)OC=C2C1=O (configuration not stated) | -42* | 67* | . | 54* | .
CC(C)NC(=O)c1sc2nc(-c3cccs3)cc(-c3cccs3)c2c1N | -10 | -9 | 64* | 1 | .
COC1CC(N)C2OC(c3ccccc3)OCC2O1 (configuration not stated) | . | . | . | . | 9
NS(=O)(=O)c1ccc(N=Nc2c[nH]c(=O)c(O)c2)cc1 | -89* | 39* | -9 | 130* | 23
COc1cccc(C(=O)CN2C(=O)C(C)(C)Oc3ccc(C(=O)N4CCCCCC4)cc32)c1 | -1 | 4 | -6 | 4 | 5
O=C(O)c1cccc(-n2cccc2/C=C2/NC(=O)N(c3cccc(Cl)c3)C2=O)c1 | . | 2 | -25 | 1 | -6
C/C(N)=C(/C#N)C(=O)CSc1ncnc2ccccc12 | -39* | -23 | -9 | -2 | -14
OC(Cn1cncn1)(c1ccccc1)c1ccccc1 | 1 | -1 | 5 | 0 | -4
O=C(O)C1Nc2c(O)cc(Cl)c([N+](=O)[O-])c2C2C=CCC12 (configuration not stated) | -60* | 6 | 87* | 78* | -9
Fc1ccc(N=c2ssnc2Cl)c(F)c1 | -30* | 9 | -21 | 3 | 0
O=C(/C=C/c1ccc(OCCCF)cc1)Nc1ccnc(-c2cccnc2)n1 | -51* | -16 | -29 | -3 | -15
CCn1c(SCc2ccc(C(=O)Nc3nccs3)cc2)nnc1-c1ccc(N)cc1 | 2 | 11 | 53* | 5 | 2
CCC(=O)Nc1nc(C)c(-c2csc(Nc3ccc(C(=O)O)cc3)n2)s1 | 2 | . | . | . | -5
